# From PubChem BioAssay (NCATS)
# Records with an inconclusive call do not appear. Calls of active or inactive are those of the source. Calls follow the shape of the dose curve; as a rule, active = well fitted activation curve with a large enough effect; inconclusive = small, poorly fitted or top-dose-only effect; inactive = no such curve, though single readings can be large or run the other way.
# Biological target: Cellular tumor antigen p53 (Homo sapiens) (UniProt P04637)
# Assay: Primary qHTS for small molecule compounds that upregulate eGFP-tagged delta133p53alpha (in N-terminal) cells. (AID 2060322); also: nearly all actives have a fitted effect of over 75% in size;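 as to activation: cells pre-induced with doxycycline then dosed without doxycycline; series mostly up to about 56 µM; 0% = DMSO vehicle and 100% = reference activator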
# Conditions: NCI-H358 eGFP-delta133p53alpha fluorescence, 24 h; activation: hits give high values
# Method in brief: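 NCI-H358 cells pre-induced 24 h with 10 ng/ml doxycycline for eGFP-delta133p53alpha, plated dox-free and exposed 24 h at 37C to titrated compounds. Fixed, Hoechst-stained; gated GFP peak intensity by laser scanning cytometry, normalized to DMSO (0%) and 57.5 uM 5-azacytidine (100%).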
# Potency is read from the fitted curve at half-maximal effect.
# Chain of Cellular tumor antigen p53 (Homo sapiens) (P04637 whole entry, looked up): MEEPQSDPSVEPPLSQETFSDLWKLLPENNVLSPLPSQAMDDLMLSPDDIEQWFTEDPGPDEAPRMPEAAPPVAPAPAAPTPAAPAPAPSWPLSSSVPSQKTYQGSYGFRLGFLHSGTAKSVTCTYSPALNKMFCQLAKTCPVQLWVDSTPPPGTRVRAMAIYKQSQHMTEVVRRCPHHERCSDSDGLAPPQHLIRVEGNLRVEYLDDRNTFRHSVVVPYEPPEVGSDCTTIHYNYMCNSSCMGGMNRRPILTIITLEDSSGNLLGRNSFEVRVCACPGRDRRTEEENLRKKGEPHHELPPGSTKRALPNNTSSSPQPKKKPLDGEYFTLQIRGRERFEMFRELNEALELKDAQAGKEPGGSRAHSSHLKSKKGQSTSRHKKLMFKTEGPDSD
SMILES,activation,Potency
CCOC(=O)c1ccc(O)cc1,-12.6% (inactive),
CC(=O)OCC(=O)[C@@]1(OC(C)=O)[C@@H](C)C[C@H]2[C@@H]3C[C@H](F)C4=CC(=O)C=C[C@]4(C)[C@@]3(F)[C@@H](O)C[C@@]21C,5.08% (inactive),
O=S(=O)(NCCNCC=Cc1ccc(Br)cc1)c1cccc2cnccc12,-19.7% (inactive),
CO/N=C(/C(=O)N[C@@H]1C(=O)N2C(C(=O)OCOC(=O)C(C)(C)C)=C(C)CS[C@H]12)c1csc(N)n1,-20.9% (inactive),
CCCCN=C(N)NC(=N)N,9.6% (inactive),
CC(C)(C)c1[nH]cnc1C=c1[nH]c(=O)c(=Cc2ccccc2)[nH]c1=O,-1.26% (inactive),
CCC(=C(CC)c1ccc(O)cc1)c1ccc(O)cc1,-17% (inactive),
Oc1ccccc1-c1nnco1,-23.2% (inactive),
CC[C@H]1OC(=O)[C@H](C)[C@@H](O[C@H]2C[C@@](C)(OC)[C@@H](O)[C@H](C)O2)[C@H](C)[C@@H](O[C@@H]2O[C@H](C)C[C@H](N(C)C)[C@@H]2O)[C@](C)(O)C[C@@H](C)CN(C)[C@H](C)[C@@H](O)[C@]1(C)O,2.23% (inactive),
CCCCN(CCCC)CCCOC(=O)c1ccc(N)cc1,-2.51% (inactive),
COc1c(C)c2c(c(O)c1CC=C(C)CCC(=O)OCCN1CCOCC1)C(=O)OC2,13.4% (inactive),
O=C(O)c1ccccc1Nc1cc(Cl)ccc1C(=O)O,-31% (inactive),
COC(=O)c1ccccc1C(=O)c1ccc(OCCN2CCCCC2)cc1,-14.1% (inactive),
C[C@H]1C[C@H]2[C@@H]3CCC4=CC(=O)C=C[C@]4(C)[C@@H]3C(=O)C[C@]2(C)[C@@]1(O)C(=O)CO,-19.3% (inactive),
CCCCCCCCCCCCCCCCCCOCC(O)CO (stereo not given),-16.4% (inactive),
O=C(O)CCCC[P+](c1ccccc1)(c1ccccc1)c1ccccc1,20.9% (inactive),
O=C(Nc1ccccc1)Nc1ccc(-c2ccc(C(=O)[C@H]3CCC[C@H]3C(=O)O)cc2)cc1,-3.35% (inactive),
CCCN(CCc1cccs1)[C@H]1CCc2c(O)cccc2C1,5.08% (inactive),
O=c1[nH]c(=O)n([C@H]2O[C@H](CO)[C@@H](O)[C@@H]2O)cc1/C=C\Br,3.35% (inactive),
CN(C)C(=O)Nc1ccc(Cl)c(Cl)c1,13.4% (inactive),

SMILES,activation,Potency
O=[N+]([O-])c1cccc(S(=O)(=O)NCCNS(=O)(=O)c2cccc([N+](=O)[O-])c2)c1,24.3% (inactive),
CCCNC(C)C(=O)Nc1c(C)csc1C(=O)OC (stereo not given),-37.9% (inactive),
Cc1ncc(CO)c(CN)c1O,16.4% (inactive),
CC(C)(C)C1CCC(CC2=C(O)c3ccccc3C(=O)C2=O)CC1 (stereo not given),-11.9% (inactive),
CC(C)(Oc1ccc(Cl)cc1)C(=O)OCCCOC(=O)C(C)(C)Oc1ccc(Cl)cc1,-6.69% (inactive),
CCOc1cc(NC(C)=O)ccc1C(=O)OC,-3.95% (inactive),
CC(C)n1c(/C=C/[C@@H](O)C[C@@H](O)CC(=O)O)c(-c2ccc(F)cc2)c2ccccc21,-1.69% (inactive),
COc1ccc(NS(=O)(=O)c2ccc(N)cc2)nn1,6.69% (inactive),
Cc1ccc([C@@H]2O[C@H](CO)[C@@H](O)[C@H](O)[C@@H]2O)cc1Cc1ccc(-c2ccc(F)cc2)s1,-12.3% (inactive),
Nc1ccc([N+](=O)[O-])cc1O,-7.53% (inactive),
CCCCC(=O)OCC(=O)[C@H]1[C@H](C)C[C@H]2[C@@H]3C[C@H](F)C4=CC(=O)C=C[C@]4(C)[C@@]3(F)[C@@H](O)C[C@@]21C,-6.21% (inactive),
Cc1ccc(O)c(-n2nc3ccccc3n2)c1,7.53% (inactive),
CC(O)Cn1cnc2c1c(=O)n(C)c(=O)n2C (stereo not given),26.6% (inactive),
CCCCCC(C)N (stereo not given),28.8% (inactive),
CCN(CC)CCOC(=O)C(c1ccccc1)c1ccccc1,-8.47% (inactive),
CC(C)OC(=O)[C@H](C)N[P@](=O)(OC[C@H]1O[C@@H](n2ccc(=O)[nH]c2=O)[C@](C)(F)[C@H]1O)Oc1ccccc1,15% (inactive),
Cc1ccc(NC2=CC(=O)c3sc(C)nc3C2=O)cc1,,3.85 µM (active)
COCCc1ccc(OCC2CO2)cc1 (stereo not given),7.53% (inactive),
N[C@H](C(=O)O)[C@@H](O)c1ccc(O)c(O)c1,5.02% (inactive),
CCOc1cc(OCC)c(C(=O)CCC(=O)O)cc1OCC,-15.3% (inactive),
